Compound activity deposited in PubChem by several laboratories.
Rows were chosen to be rich in hits. Some 1.4% of all compounds tested hit in one or more screens of this group.
PfHsp40 yeast: restores yeast growth despite PfHsp40 toxicity | growth rescue, % at 12.5 µM | 340,000 tested, 0.68% active | S. cerevisiae expressing PfHsp40, growth rescue, ATP luminescence; in the data active = growth rescue above about 28%, passing the limit was not always enough;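 note: yeast W303a lacking pdr1 and pdr3 grown in galactose medium; growth measured after three days at 30 °C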
PrP UTR inh: inhibition of PrP 5' UTR reporter expression; inhibition, % (test concentration not listed); 340,000 tested, 0.35% active; AID 488862; cell-based PrP 5' UTR mRNA reporter, plate reader; in the data active = inhibition above about 52%
Sa ugtP lethal: compounds lethal to S. aureus RN4220 ugtP deletion mutant | growth inhibition, % (concentration not given with the values) | 330,000 tested, 0.54% active | OD600 growth, 16 h; in the data active = growth inhibition above about 68%
RN4220 kill: kills Staphylococcus aureus RN4220. AID 1259311. 330,000 tested, 0.33% active. inhibition, % (test concentration not listed). S. aureus RN4220 growth, OD600, 16 h; in the data active = inhibition above about 85%
BJeLR viability: BJeLR cell viability loss | BJeLR (HRASV12) viability, CellTiter-Glo ATP luminescence, 48 h | inhibition, % (concentration not given with the values) | 300,000 tested, 0.17% active | AID 1554; in the data active = inhibition above about 50%
Y pestis TopoI: Y. pestis Topo-I inhibition via cleavage products. Y. pestis Topo-I cleavage product accumulation, plate reader. activity, % at 10 µM. 360,000 tested, 0.064% active; in the data active = activity above about 50%, passing the limit was not always enough
Large screens that a line does not name were inactive.

CC(=O)OCC1OC(OCc2cn(CC3CCC(C4CCC(Cn5cc(COC6OC(COC(C)=O)C(OC(C)=O)C(OC(C)=O)C6OC(C)=O)nn5)O4)O3)nn2)C(OC(C)=O)C(OC(C)=O)C1OC(C)=O (stereo not drawn)	none (no result: PfHsp40 yeast, PrP UTR inh, BJeLR viability, Y pestis TopoI)
CN(C)[C@@H]1C(=O)C(C(N)=O)=C(O)[C@@]2(O)C(=O)C3=C(O)c4c(O)cccc4[C@@](C)(O)[C@H]3[C@H](O)[C@@H]12	none (no result: Sa ugtP lethal, RN4220 kill)
Cc1ccc(NC(=O)NCC2CC2(Cl)Cl)cc1 (stereo not drawn)	none (no result: Sa ugtP lethal, RN4220 kill)
CCOc1ccc(C(=O)CC(Sc2ccc(C)cc2)C(=O)O)cc1 (stereo not drawn)	none
COc1ccc(C(NC(=O)CC(C)C)c2c(O)ccc3ccccc23)cc1 (stereo not drawn)	PfHsp40 yeast 33
COc1cc(S(=O)(=O)NC2CCCCC2C)ccc1Cl (stereo not drawn)	none (no result: BJeLR viability)
O=C1CCN(CCc2ccccc2)CCN1C(CO)Cc1ccccc1 (stereo not drawn)	none (no result: PfHsp40 yeast, PrP UTR inh, BJeLR viability, Y pestis TopoI)
COc1cccc(N2CCN(c3nc(C)c(C)c(=O)[nH]3)CC2)c1	none
Cc1ccc(C)c2c1[nH]c1ccc([N+](=O)[O-])cc12	Sa ugtP lethal 84
[N-]=[N+]=NCCC=CC1NS(=O)(=O)OCC1O (stereo not drawn)	none (no result: PfHsp40 yeast, PrP UTR inh, BJeLR viability, Y pestis TopoI)
CCn1c(NN=O)nc2ccccc21	PfHsp40 yeast 140
CCOC(=O)C=Cc1ccccc1S(=O)(=O)NC(C)(C)C	none (no result: PfHsp40 yeast, PrP UTR inh, BJeLR viability, Y pestis TopoI)
O=C(C=Cc1c(Cl)nc2ccccn12)N1CCN(c2ccccc2F)CC1	none (no result: PfHsp40 yeast, PrP UTR inh, BJeLR viability, Y pestis TopoI)
COc1cc(NN=Cc2ccccc2O)ncn1	none (no result: PfHsp40 yeast, PrP UTR inh, BJeLR viability, Y pestis TopoI)
Oc1cc(Cl)ccc1Oc1ccc(Cl)cc1Cl	PfHsp40 yeast 263, Sa ugtP lethal 100, RN4220 kill 100
CCOc1ccc(C(=O)NC(=S)Nc2ccccc2N2CCCCC2)cc1[N+](=O)[O-]	none
O=C(NC(=S)NCc1ccc2c(c1)OCO2)c1ccccc1	PfHsp40 yeast 52
CCOC(=O)c1cn(-c2ccc([N+](=O)[O-])cc2)c2cc(Cl)c([N+](=O)[O-])cc2c1=O	none
COc1ccc(-c2ccc(=O)[nH]n2)cc1	none
NC1=NC[C@@H](Cc2ccc(O)cc2)N1CCc1cccc(F)c1	none (no result: Sa ugtP lethal, RN4220 kill)
O=C(CSc1nnc(-c2ccccc2)c(-c2ccccc2)n1)Nc1ccc(Br)cn1	Sa ugtP lethal 88
Cc1cc(N2CCN(C)CC2)nc2ccc(NC(=S)N3CCCCC3)cc12	none
S=C(Nc1ccc(Cl)cc1)Nc1cccc2cnccc12	PfHsp40 yeast 105
CCOC(=O)c1ccc(-c2ccc(C3Nc4ccccc4C(=O)N3O)o2)cc1 (stereo not drawn)	PfHsp40 yeast 364
O=S(=O)(c1ccc(Cl)cc1)N1CCN(Cc2ccc(O)c3ncccc23)CC1	PfHsp40 yeast 102
COC(=O)C1=C(c2ccc(OC(F)(F)F)cc2)CC2CCC1N2C(=O)N1CCC(O)CC1 (stereo not drawn)	none (no result: PfHsp40 yeast, PrP UTR inh, BJeLR viability, Y pestis TopoI)
O=C(CC(Sc1ccc(Br)cc1)C(=O)O)c1ccc(F)cc1 (stereo not drawn)	Sa ugtP lethal 92 (no result: PrP UTR inh)
Cc1cc(N2CCN(C)CC2)nc2ccc(NC(=S)NCCN3CCc4ccccc4C3)cc12	PfHsp40 yeast 49
COCCN1C(=O)NC(c2ccccc2)C(C(C)=O)C1C (stereo not drawn)	none (no result: PfHsp40 yeast, PrP UTR inh, BJeLR viability, Y pestis TopoI)
CC(C)(C)OC(=O)NCCCCC(NC(=O)c1nc[nH]c1C(=O)NCC(=O)OCc1ccccc1)C(=O)OC(C)(C)C (stereo not drawn)	none (no result: PfHsp40 yeast, PrP UTR inh, BJeLR viability, Y pestis TopoI)
Cc1c2cc[n+](CCN3CCCCC3)cc2c(C)c2c1[nH]c1ccc(O)cc12	PfHsp40 yeast 53 (no result: Sa ugtP lethal, RN4220 kill, BJeLR viability)
O=C(O)c1cccc(Cn2c(Cl)c(C=NNc3ccccc3)sc2=O)c1	Sa ugtP lethal 96.6, RN4220 kill 94.4 (no result: PfHsp40 yeast, PrP UTR inh, BJeLR viability, Y pestis TopoI)
Cc1cccc(C(=O)NC(=S)Nc2ccc(Cc3ccncc3)cc2)c1	none
